According to PubChem BioAssay:
A number with no mark means an inactive call. Activity calls are given as the source filed them.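 Rule for the calls, unless noted: active = mean inhibition above 46.68%, the untreated control wells mean plus 3 SD; inactive = the rest.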

What was measured:
[1] = molecular target: Nuclear receptor coactivator 1 (Homo sapiens) (UniProt Q15788); assay: SRC1 coactivator transcriptional activity inhibitors, confirmation, cell-based, luminescence, quadruplicate (AID 588820); conditions: HEK293 GAL4-SRC1 luciferase reporter, at 3.6 µM, stronger effect = higher value;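 note: 0% = DMSO wells and 100% = gossypol 36 µM treated wells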
[2] = VP16 transactivation inhibitors, counter-screen for SRC1 inhibitor project, cell-based, luminescence, high throughput (AID 588824; in the data active = inhibition above about 25%); conditions: cell-based VP16 transactivation luciferase luminescence; at 3.6 µM; stronger effect = higher value
[3] = StAR promoter reporter inhibitors, counter-screen for LRH-1 inverse agonist project, cell-based, luminescence, high throughput (AID 651611; in the data active = inhibition above about 28%); conditions: StAR promoter luciferase reporter counterscreen, at 3.6 µM, stronger effect = higher value
[4] = molecular target: Nuclear receptor subfamily 5 group A member 2 (Homo sapiens) (UniProt O00482); assay: LRH-1 (NR5A2) inverse agonists, retest, confirmation, cell-based, luminescence (AID 651613; in the data active = inhibition above about 42%;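 note: HEK293T cells co-transfected with LRH-1 and StAR promoter luciferase reporter; 0% = vehicle wells and 100% = parental cells lacking receptor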); conditions: cell-based LRH-1 luciferase reporter, inverse agonism; at 3.6 µM; stronger effect = higher value
[5] = molecular target: Steroidogenic factor 1 (Homo sapiens) (UniProt Q13285); assay: SF1 (NR5A1) inverse agonists, counter-screen for LRH-1 inverse agonist project, cell-based, luminescence, high throughput (AID 651614; in the data active = inhibition above about 44%;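 note: cells cotransfected with StAR promoter reporter and SF1 expression vector; 0% = vehicle on cells with receptor and 100% = vehicle on cells lacking receptor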); conditions: cell-based SF1 luciferase reporter, at 3.6 µM, stronger effect = higher value
[6] = VP16 transactivation reporter inhibitors, counter-screen for LRH-1 inverse agonist project, cell-based, luminescence, high throughput (AID 651615; in the data active = inhibition above about 33%); conditions: Gal4-VP16 luciferase reporter cells, at 3.6 µM, stronger effect = higher value

Sequence of Nuclear receptor subfamily 5 group A member 2 (Homo sapiens) (O00482 whole entry, looked up): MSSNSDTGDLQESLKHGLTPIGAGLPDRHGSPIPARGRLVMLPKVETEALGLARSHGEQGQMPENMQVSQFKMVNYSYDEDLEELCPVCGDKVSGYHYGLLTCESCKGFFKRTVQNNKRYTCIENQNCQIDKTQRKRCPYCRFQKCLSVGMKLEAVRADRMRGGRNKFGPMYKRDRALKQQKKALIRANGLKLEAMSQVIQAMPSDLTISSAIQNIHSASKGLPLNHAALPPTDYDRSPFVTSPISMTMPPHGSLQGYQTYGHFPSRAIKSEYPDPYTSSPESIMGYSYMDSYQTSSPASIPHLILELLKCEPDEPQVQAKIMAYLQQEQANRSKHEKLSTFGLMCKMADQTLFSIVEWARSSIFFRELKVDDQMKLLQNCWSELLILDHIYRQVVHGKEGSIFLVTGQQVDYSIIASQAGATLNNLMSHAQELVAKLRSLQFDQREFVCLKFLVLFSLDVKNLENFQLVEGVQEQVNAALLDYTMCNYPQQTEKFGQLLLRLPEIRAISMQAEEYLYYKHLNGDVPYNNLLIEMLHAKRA
Sequence of Nuclear receptor coactivator 1 (Homo sapiens) (Q15788 whole entry, looked up, the tested form may be a part): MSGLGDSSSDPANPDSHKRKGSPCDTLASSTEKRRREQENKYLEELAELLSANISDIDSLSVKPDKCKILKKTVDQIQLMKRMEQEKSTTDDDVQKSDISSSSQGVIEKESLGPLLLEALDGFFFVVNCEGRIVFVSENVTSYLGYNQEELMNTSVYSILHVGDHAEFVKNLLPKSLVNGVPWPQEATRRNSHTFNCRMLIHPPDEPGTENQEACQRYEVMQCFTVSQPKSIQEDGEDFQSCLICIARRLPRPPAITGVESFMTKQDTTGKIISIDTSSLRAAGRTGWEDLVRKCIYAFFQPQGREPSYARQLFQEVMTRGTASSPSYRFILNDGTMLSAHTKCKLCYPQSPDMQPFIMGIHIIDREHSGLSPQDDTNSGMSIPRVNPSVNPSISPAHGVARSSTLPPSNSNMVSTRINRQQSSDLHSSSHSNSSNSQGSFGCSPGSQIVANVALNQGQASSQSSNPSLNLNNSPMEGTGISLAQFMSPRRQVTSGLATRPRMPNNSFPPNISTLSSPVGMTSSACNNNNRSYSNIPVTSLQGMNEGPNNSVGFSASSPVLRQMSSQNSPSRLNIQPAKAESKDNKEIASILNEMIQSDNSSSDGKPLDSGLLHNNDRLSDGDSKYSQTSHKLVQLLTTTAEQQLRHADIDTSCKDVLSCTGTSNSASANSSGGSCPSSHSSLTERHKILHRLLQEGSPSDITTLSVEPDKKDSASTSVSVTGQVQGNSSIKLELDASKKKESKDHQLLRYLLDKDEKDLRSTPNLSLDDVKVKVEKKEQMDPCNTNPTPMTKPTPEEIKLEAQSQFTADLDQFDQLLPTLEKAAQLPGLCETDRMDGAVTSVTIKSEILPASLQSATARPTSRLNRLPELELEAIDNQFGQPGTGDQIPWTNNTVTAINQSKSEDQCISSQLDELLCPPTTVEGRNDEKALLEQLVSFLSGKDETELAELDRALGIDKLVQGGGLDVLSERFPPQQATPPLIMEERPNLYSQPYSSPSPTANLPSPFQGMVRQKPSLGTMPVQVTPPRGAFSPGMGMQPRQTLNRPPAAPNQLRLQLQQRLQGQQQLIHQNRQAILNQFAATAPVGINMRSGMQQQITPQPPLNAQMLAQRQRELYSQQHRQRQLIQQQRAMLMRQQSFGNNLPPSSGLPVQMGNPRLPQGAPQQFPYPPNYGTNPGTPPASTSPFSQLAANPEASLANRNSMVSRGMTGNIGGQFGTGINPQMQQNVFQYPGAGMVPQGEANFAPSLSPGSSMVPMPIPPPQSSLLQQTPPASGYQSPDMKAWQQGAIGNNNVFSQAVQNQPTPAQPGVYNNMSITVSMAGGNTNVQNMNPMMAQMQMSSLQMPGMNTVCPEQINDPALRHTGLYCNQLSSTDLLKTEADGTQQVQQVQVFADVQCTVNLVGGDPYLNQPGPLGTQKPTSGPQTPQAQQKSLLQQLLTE
Sequence of Steroidogenic factor 1 (Homo sapiens) (Q13285 whole entry, looked up, the tested form may be a part): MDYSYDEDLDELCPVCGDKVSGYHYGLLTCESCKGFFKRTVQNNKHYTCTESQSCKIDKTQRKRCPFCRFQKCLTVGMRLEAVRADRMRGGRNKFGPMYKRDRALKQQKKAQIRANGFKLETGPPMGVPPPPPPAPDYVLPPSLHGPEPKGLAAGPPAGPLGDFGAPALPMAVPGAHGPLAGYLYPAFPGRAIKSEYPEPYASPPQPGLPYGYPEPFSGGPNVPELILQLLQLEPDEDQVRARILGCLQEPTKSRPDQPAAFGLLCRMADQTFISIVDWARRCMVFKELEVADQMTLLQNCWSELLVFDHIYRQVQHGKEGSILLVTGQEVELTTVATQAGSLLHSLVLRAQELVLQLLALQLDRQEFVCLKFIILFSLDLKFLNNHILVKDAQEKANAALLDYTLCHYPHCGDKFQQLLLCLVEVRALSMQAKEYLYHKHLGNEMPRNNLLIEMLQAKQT

Row | Compound | inhibition [1] | inhibition [2] | inhibition [3] | inhibition [4] | inhibition [5] | inhibition [6]
1 | NS(=O)(=O)c1ccc(N=Nc2c(O)[nH]c3ccc(Br)cc23)cc1 | 8.56% | 5.38% | 38.4% (active) | 23.4% | 30.4% | 8.51%
2 | COCCn1c(SCCCC(=O)c2ccc(Br)cc2)nnc1-c1ccncc1 | -2.26% | 25.2% | 6.33% | 44.3% (active) | 46% (active) | 44.7% (active)
3 | Cc1cccc(-n2c(CNC(=O)c3ccccc3)nnc2SCC(=O)Nc2nccs2)c1 | -8.14% | 4.71% | 10.2% | 10.1% | 17.1% | 3.06%
4 | CC1(C)CC(N2CCCC2)=CC(=[N+]2CCCC2)C1 | 2.13% | 23.9% | 12% | 62% (active) | 55.2% (active) | 51.4% (active)
5 | COc1ccccc1NS(=O)(=O)c1cccc(C(=O)NC2CCN(Cc3ccccc3)CC2)c1 | -19.5% | 26.4% (active) | 26.2% | 60.4% (active) | 65.3% (active) | 48.3% (active)
6 | NC(=O)[C@H]1CC2(CC(c3cccc(NC(=O)COc4ccc(Cl)cc4)c3)=NO2)CN1C(=O)Cc1ccc([N+](=O)[O-])cc1 (some centres undefined) | 8.04% | 39.5% (active) | 13.5% | 55.8% (active) | 50.3% (active) | 52.5% (active)
7 | Cc1ccc2occ(/C=N/NC(=O)c3ccccc3O)c(=O)c2c1 | 5.51% | 13.2% | 14.5% | 3.45% | 2% | 25%
8 | COc1ccc(CNC(=O)c2cccc3c(-c4cccnc4)coc23)cc1OC | -25.2% | 43.8% (active) | 48.5% (active) | 59.9% (active) | 66.4% (active) | 67.4% (active)
9 | Cc1ccc(S(=O)(=O)CC2CSc3nc4ccccc4n32)cc1 (centres undefined) | -13.8% | 33.3% (active) | 22.6% | 65.3% (active) | 54.6% (active) | 50.7% (active)
10 | Cc1ccc(S(=O)(=O)/N=C(\CCl)N2CCOCC2)cc1 | -32.5% | -30.7% | 23.9% | 50.2% (active) | 52.1% (active) | -22.8%
11 | CCc1c(C)nc2ncnn2c1NCCc1ccc(OC)cc1 | -21.1% | 28.3% (active) | 46.9% (active) | 53.9% (active) | 66.2% (active) | 42.2% (active)
12 | CC(=O)Nc1ccc(Nc2c3ccccc3nc3ccccc23)cc1 | 22.8% | 39.4% (active) | 62.5% (active) | 106% (active) | 69.6% (active) | 72.8% (active)
13 | CCN(CC)S(=O)(=O)c1cc(NC(=O)CNc2cccc(S(=O)(=O)N3CCCC3)c2)ccc1C | -4.32% | 32.8% (active) | 21.6% | 61.7% (active) | 54.9% (active) | 49.1% (active)
14 | COc1cccc2c1C(=O)c1c(O)c3c(c(O)c1C2=O)C[C@@](O)(C(=O)CO)C[C@@H]3OC1CC(N)C(O)C(C)O1 (some centres undefined) | -127% | 71.4% (active) | -14.6% | 87.5% (active) | 70.6% (active) | 82.6% (active)
15 | CN(Cc1ccccc1)C(=O)c1ccc(NC(=O)Cc2ccc(NC(=O)C3CCCN(C(=O)CCc4ccccc4)C3)cc2)cc1 (centres undefined) | -11.5% | 37.6% (active) | 29% (active) | 62.2% (active) | 64.3% (active) | 55.8% (active)
16 | CCN(CC)CCn1nc2c3c(cccc3c1=O)-c1ccccc1-2 | 28.6% | 54.7% (active) | 54.2% (active) | 84.5% (active) | 80.1% (active) | 79.5% (active)
17 | COc1ccc(NS(=O)(=O)c2ccc(-c3cnc(C4CC4)o3)cc2)cc1OC | -15.9% | 37.2% (active) | 53.2% (active) | 77.5% (active) | 78.8% (active) | 31.6% (active)
18 | Cc1ccc(Oc2ccc(OCC(=O)Nc3ccncc3)cc2)cc1 | -33.1% | 41.3% (active) | 35.7% (active) | 79.2% (active) | 70.5% (active) | 51% (active)
19 | CN1CCN(c2ccc(CNS(=O)(=O)Cc3cccc(C(F)(F)F)c3)cc2)CC1 | -13.6% | 26.4% (active) | 15.4% | 69.8% (active) | 68.1% (active) | 40.1% (active)
